Source: PubChem BioAssay (National Center for Advancing Translational Sciences (NCATS))
GLP1R ag = qHTS of GLP-1 Receptor Agonists. Glucagon-like peptide 1 receptor (Homo sapiens), P43220. HEK293 GLP-1R CRE-luciferase, luminescence, 4-6 h; cells express a hypersensitive GLP-1R form. Potency, µM (top dose mostly 45.6 µM), for inactives: at the highest dose activation, usual class: activators. 0.007% of 380,000 active. AID 624172, 2012; also: % of control where 0% means no effect
PTHR1 agonist = qHTS for PTHR1 Agonists: Primary Screen; HEK293 GP2 PTHR1 cells, GloSensor cAMP luminescence, 1 h; AID 743266, 2014; 0.075% of 410,000 active; Parathyroid hormone/parathyroid hormone-related peptide receptor (Homo sapiens), Q03431; Potency, µM (doses to about 115 µM), for inactives: top-dose activation, usual class: activators; also: nearly all actives have a fitted effect of over 55% in size
Target sequence (Q03431 whole entry, looked up): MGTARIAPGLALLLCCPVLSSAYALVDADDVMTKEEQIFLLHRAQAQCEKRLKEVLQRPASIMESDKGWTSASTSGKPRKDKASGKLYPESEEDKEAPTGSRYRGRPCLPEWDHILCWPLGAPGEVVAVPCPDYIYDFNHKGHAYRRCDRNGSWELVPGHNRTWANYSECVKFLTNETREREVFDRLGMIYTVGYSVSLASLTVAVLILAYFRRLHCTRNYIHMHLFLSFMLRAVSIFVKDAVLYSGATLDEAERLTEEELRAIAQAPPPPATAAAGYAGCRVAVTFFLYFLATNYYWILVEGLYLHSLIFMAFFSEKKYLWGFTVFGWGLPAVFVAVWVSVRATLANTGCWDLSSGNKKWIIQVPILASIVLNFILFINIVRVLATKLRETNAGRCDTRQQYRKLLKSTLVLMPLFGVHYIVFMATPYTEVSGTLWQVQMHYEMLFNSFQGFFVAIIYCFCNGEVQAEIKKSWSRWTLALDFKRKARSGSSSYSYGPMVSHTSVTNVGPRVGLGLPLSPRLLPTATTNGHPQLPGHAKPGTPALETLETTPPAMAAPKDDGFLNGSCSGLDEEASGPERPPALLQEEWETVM
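HEK-293-derived GP2 cells expressing PTHR1 and a GloSensor cAMP reporter, 3,000/well, plated overnight, given luciferin plus IBMX (each 0.5 mM as added) for 1 h at 37 °C, then compound for 1 h at 37 °C. Luminescence was read after 15 min at room temperature.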
GLP1R inv ag = qHTS of GLP-1 Receptor Inverse Agonists (Inhibition Mode) | Glucagon-like peptide 1 receptor (Homo sapiens), P43220 | Potency, µM (titrated, usually from 38.3 µM), for the others: at the top dose activity change, negative = inhibition, actives largely listed as inhibitors | 1.6% of 410,000 active | HEK293 GLP-1R CRE-luciferase, luminescence, 24 h; GLP-1R form is constitutively active; also: % is scaled to controls: 0 for no effect and ±100 for the full control effect; nearly all actives have a fitted effect of over 55% in size
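Luminescence readout: a drop in cAMP-driven luciferase signal flags inverse agonism at a constitutively active GLP-1R stably expressed in HEK293. Compound exposure lasted 24 hr at 37 deg C, 5% CO2.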
GLP1R cytotox = qHTS of GLP-1 Receptor Inverse Agonists: Cytotox Screen; 0.13% of 410,000 active; Potency, µM (titrated, usually from 38.3 µM), without a hit: at the top dose activity change, negative = inhibition, hits mostly inhibitors; HEK293 cAMP-luciferase reporter cells, luminescence, 24 h;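 also: loss of luciferase light is scored as toxicity; % is scaled to controls: 0 for no effect and ±100 for the full control effect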
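1536-well qHTS counterscreen of the MLSMR; 200 cells/uL, 12 h pre-incubation, 23 nL cpd, 24 h at 37 deg C 5% CO2, luciferase detection reagent, 12 min RT, luminescence. Inhibition = undesired.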
Starred values were filed as active, the others as inactive; i = inactive; u = inconclusive; x = not tested or not shown; [ ] = another dose, or the depositor's remark. Rows were chosen to be rich in hits. Some 1.7% of all compounds tested hit in one or more screens of this group. Calls follow the shape of the dose curve; as a rule, active = well fitted curve in the direction sought with a large enough effect; inconclusive = small, poorly fitted or top-dose-only effect, or another doubt; inactive = no such curve, though single readings can be large; an effect the other way counts as inactive or inconclusive. Potency is read from the fitted curve at half-maximal effect.

SMILES	GLP1R ag	PTHR1 agonist	GLP1R inv ag	GLP1R cytotox
O=C(Oc1c(Cl)cc(Cl)c2cccnc12)c1cccc([N+](=O)[O-])c1	2%	-4%	13µM*	u
Cc1ccc(NC(=S)NCC2CCN(C(C)c3ccccc3)C2)cc1 (stereo unspecified)	1%	i	u	-6%
Clc1ccc(C(c2cccs2)N2CCNCC2)cc1 (stereo unspecified)	13%	i	4.5µM*	-12%
CCN(CC)C(=O)C1=C(C)N(Cc2ccc(C(C)(C)C)cc2)C(=O)C(CC(=O)NC(c2ccccc2)c2ccccc2)C1 (stereo unspecified)	6%	-46%	7.9µM*	-24%
CCNc1nc(NCc2ccc(F)cc2)c2cnn(C)c2n1	x	-2%	-4%	-1%
Cc1ccc(C(=O)/C=C/c2cn(CC(O)CN3CCc4ccccc43)c3ccccc23)cc1 (stereo unspecified)	x	-17%	u	-11%
Cc1ccc(N(C)S(=O)(=O)c2ccc(-c3coc(C)n3)cc2)cc1	10%	-27%	-12%	3%
Cc1ccc(C(=O)CSc2nnc(CNc3ccc(C)cc3C)n2Cc2ccco2)cc1	0%	i	10µM*	-17%
CCOC(=O)c1ccc(N2C(=O)c3[nH]nc(-c4ccc(C)cc4)c3C2c2cccc(F)c2)cc1 (stereo unspecified)	-8%	-21%	10µM*	-40%
Cc1cccc(C(=O)NC(NCCc2ccccc2)C(Cl)(Cl)Cl)c1 (stereo unspecified)	5%	i	4.5µM*	83%
COc1ccc(NC(=O)CSc2oc(-c3ccco3)nc2S(=O)(=O)c2ccc(Br)cc2)c(OC)c1	x	i	-26%	0%
COc1ccc(C2C(O)C(c3c[nH]c4ccccc34)=NN2C(=O)CCl)cc1 (stereo unspecified)	1%	-27%	u	11µM*
COc1ccc(N2CCN(C(=O)c3cn(C)c4ccc(S(=O)(=O)N(C)C5CCCCC5)cc4c3=O)CC2)cc1	x	i	3%	-6%
COc1ccccc1CN(C)CC(=O)NC(=O)NC1CCCCC1	14%	-50%	4.5µM*	6%
OC(COC(c1ccc(Cl)cc1)c1ccc(Cl)cc1)CN1CCc2ccccc2C1 (stereo unspecified)	7%	-19%	5µM*	u
COc1ccccc1NS(=O)(=O)c1ccc(C)c(C(=O)NC2CCN(Cc3ccccc3)CC2)c1	-12%	-31%	11µM*	-3%
COc1cccc(/C=N/Nc2nc(Nc3ccc([N+](=O)[O-])cc3)nc(N3CCCC3)n2)c1O	-2%	-4%	2.8µM*	u
O=C(c1ccc(Cn2c(=O)[nH]c3ccccc3c2=O)cc1)N1CCN(c2ccc(Cl)cc2)CC1	2%	i	11µM*	-7%
CCOC(=O)c1ccc(N2C(=O)c3n[nH]c(-c4ccco4)c3C2c2ccc(C)cc2)cc1 (stereo unspecified)	-5%	-28%	u	u
CCOc1ccccc1CNCc1c(C(=O)O)c(C)n(Cc2ccc(Cl)cc2)c1C	x	-32%	5%	-25%
Nc1ncnc(Sc2ncccn2)c1[N+](=O)[O-]	-5%	-55%	u	11µM*
OC(CNCCc1ccccc1)c1ccccc1 (stereo unspecified)	27%	-13%[57.5 µM]	6%	2%
Cc1ccc2nc(SCC(=O)Nc3cc(C(F)(F)F)ccc3N3CCOCC3)[nH]c2c1	17%	-45%[57.5 µM]	1.3µM*	u
Cc1ccccc1NC(=O)c1sc2nc(N3CCOCC3)c3c(c2c1N)CCCC3	u	-4%	34%	5%
COc1ccccc1N1CCN(C(=O)CSc2nc3ccccc3nc2N2CCCCC2)CC1	6%	-24%	5µM*	1%
SMILES	GLP1R ag	PTHR1 agonist	GLP1R inv ag	GLP1R cytotox
CC(=O)c1ccc(NC(=O)Cn2c3ncccc3c(=O)n2-c2ccc(C)cc2)cc1	2%	-28%	10%	9%
CCOc1ccc(C(=O)NCCc2sc(-c3ccc(F)cc3)nc2C)cc1	x	-10%	-16%	1%
Cc1nn(-c2ccccc2)c(Cl)c1C(=O)Nc1nnc(C2CCCCC2)s1	-5%	-27%	8.9µM*	-8%
COc1ccc(-c2nc3ccccc3c(=O)n2O)cc1	-2%	50µM*	u	1%
O=C(NNc1ccccc1Br)C(O)(c1cccc(C(F)(F)F)c1)c1cccc(C(F)(F)F)c1	-32%	-12%	3.2µM*	u
CCN(CC)CCCNC(=O)c1ccc2c(Cl)c3c(nc2c1)CCCC3	7%	8%	4.5µM*	u
CC1CCCN(c2ncnc3c2cnn3-c2ccc(F)cc2)C1 (stereo unspecified)	x	-38%	8.9µM*	-4%
O=C(NCc1cccnc1)c1nn(-c2ccc(F)cc2)nc1CO	x	-50%	17%	0%
Cc1ccc(-n2c3nc(=O)[nH]c(=O)c-3cc3cc([N+](=O)[O-])ccc32)cc1C	8%	-36%	10µM*	u
Cc1c(N=C2SCC(=O)N2/N=C/c2ccccc2Cl)c(=O)n(-c2ccccc2)n1C	3%	u	-29%	14%
CSc1ncnc2c1ncn2CCCNC1CCN(Cc2ccccc2)CC1	-3%	-11%	u	-10%
COc1ccc(OCCCC(=O)Nc2cc(S(=O)(=O)N3CCCCC3)ccc2C)cc1	-5%	-64%	5.6µM*	2%
COc1ccc(OC)c(NC(=O)c2cn(CC(C)C)c(=O)c3cc(OC)c(OC)cc23)c1	3%	i	-4%	-5%
Cc1oc(-c2ccc(Cl)cc2)cc1C(=O)NC1CCN(Cc2ccccc2)CC1	3%	i	u	0%
O=C(CCS(=O)(=O)c1ccc(F)cc1)Nc1nc(-c2ccccn2)cs1	0%	i	u	u
CN1C/C(=C/c2ccncc2)C(=O)/C(=C/c2ccncc2)C1	0%	-6%	6%	-1%
Cc1onc(-c2ccccc2)c1C(=O)NC(=S)NNC(=O)c1ccc(O)cc1O	1%	i	u	-1%
CCCCn1c(=O)n(CC2CCC(C(=O)NCCCOC)CC2)c(=O)c2sccc21 (stereo unspecified)	x	7%	10%	2%
COCCCNCCOCCOc1ccc(Cl)cc1C(C)(C)C	-14%	30%	3.5µM*	u
CCN=c1scc(-c2ccccc2)n1/N=C/c1ccccn1	4%	-24%	3.2µM*	79%
CCOC(=O)c1c2c(n(-c3ccc(OC)cc3)c1C)C(=O)C(=O)c1ccccc1-2	-5%	-22%	u	3.2µM*
C=C(C)C1CCC(C)=C1COC(=O)Nc1ccccc1 (stereo unspecified)	-4%	-18%	8.9µM*	8%
Cc1ccccc1-c1ccnc2c(-c3ccc(F)cc3)c(C)nn12	1%	-84%	u	6%
O=C(Cc1cccs1)Nc1ccc(S(=O)(=O)N2CCCCC2)cc1	7%	i	10µM*	-26%
CC(C)OC(=O)NC(c1ccccc1)C(Cl)(Cl)Cl (stereo unspecified)	11%	i	11µM*	18%
CC1(C(=O)NCc2cccc(C(F)(F)F)c2)CCN1C1Cc2ccccc2C1 (stereo unspecified)	28%	-7%	13µM*	4%
